Hits are enriched below; roughly 9.2% of the tested compounds scored in any of these assays.
ELG1 repair inh: inhibitors of ELG1-dependent DNA repair in HEK293T cells; Potency, µM (top dose mostly 46.1 µM), without a hit: top-dose activity change, negative = inhibition, usual class: inhibitors; 330,000 compounds, 2.3% hits; AID 504467; HEK293T ELG1-luciferase reporter, luminescence, 16 h; DNA damage induced by 5-fluorouridine; further: on the % scale 0 is the no-effect control and ±100 the full control effect; nearly all actives have a fitted effect of over 55% in size
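Step one: seed 2,000 cells per well. Step two: pin-transfer compound or DMSO alongside 5-fluorouridine. Step three: incubate 16 hr, 37 °C, 5% CO2. Step four: add ONE-Glo, wait 30 min, read luminescence.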
FLuc modulator: inhibits or activates purified firefly luciferase, miR-21 counter-screen; P08659; purified FLuc, Km substrates, luminescence inhibition; Potency, µM (doses to about 57.5 µM), for the others: at the highest dose activity change, negative = inhibition, actives largely listed as inhibitors; 360,000 compounds, 6.9% hits; AID 588342;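 further: plate controls were vehicle for no effect and reference inhibitor for full effect; nearly all actives have a fitted effect of over 55% in size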
Target sequence (P08659 whole entry, looked up): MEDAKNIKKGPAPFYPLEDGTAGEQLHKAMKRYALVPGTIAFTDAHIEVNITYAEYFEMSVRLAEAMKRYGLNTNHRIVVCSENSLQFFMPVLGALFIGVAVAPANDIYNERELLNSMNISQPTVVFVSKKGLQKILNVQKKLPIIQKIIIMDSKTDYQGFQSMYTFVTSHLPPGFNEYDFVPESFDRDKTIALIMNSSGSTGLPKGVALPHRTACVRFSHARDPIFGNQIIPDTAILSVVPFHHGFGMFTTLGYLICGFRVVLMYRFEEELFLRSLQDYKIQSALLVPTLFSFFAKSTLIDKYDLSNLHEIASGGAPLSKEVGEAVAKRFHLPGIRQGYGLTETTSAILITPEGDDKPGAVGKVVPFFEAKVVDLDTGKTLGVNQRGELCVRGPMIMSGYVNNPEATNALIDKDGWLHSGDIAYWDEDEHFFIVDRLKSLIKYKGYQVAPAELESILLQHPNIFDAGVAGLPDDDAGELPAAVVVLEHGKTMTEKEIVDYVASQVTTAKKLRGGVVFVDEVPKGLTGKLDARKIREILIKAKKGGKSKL
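Biochemical qHTS of compounds, final roughly 60 µM downward over six points, against 10 nM purified firefly luciferase using Km concentrations of substrates (10 uM D-luciferin, 10 uM ATP) in Tris acetate pH 7.5 buffer; luminescence output.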
ELG1 genotoxic: genotoxicity induction in ELG1-luciferase HEK293T cells. HEK293T ELG1-luciferase reporter, luminescence, 16 h. Potency, µM (highest dose often 46 µM), for the others: top-dose activity change, positive = activation, most hits filed as activators. 330,000 compounds, 1.3% hits; further: % of control where 0% means no effect; nearly all actives have a fitted effect of over 60% in size
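After overnight (16 hr) compound treatment at 37 °C, ELG1-luciferase HEK293T cells were lysed with ONE-Glo; luminescence quantified 30 min later at room temperature.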
NPC1 promoter act: activates the NPC1 promoter; Huh7 NPC1 promoter luciferase reporter, 24 h; Potency, µM (titrated, usually from 9.22 µM), inactives show at the highest dose activation, actives largely listed as activators; 320,000 compounds, 2.4% hits; further: % of control where 0% means no effect; nearly all actives have a fitted effect of over 60% in size
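Huh7 reporter cells (NPC1 promoter driving luciferase) are dosed with compound for 24 h at 37 °C, 5% CO2; luciferase detection reagent is then added and luminescence measured after 10 min at ambient temperature.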
SMN2 splice up: SMN2 splice variant enhancement | 210,000 compounds, 2.8% hits | Potency, µM (doses to about 46.1 µM), for inactives: at the highest dose activity change, positive = activation, usual class: activators | AID 1458 | HEK293 SMN2-luciferase splicing reporter, luminescence, 30-36 h; further: % of control where 0% means no effect; nearly all actives have a fitted effect of over 55% in size
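HEK293 cells carry an SMN2 minigene-luciferase reporter in which exon 7 inclusion puts luciferase in frame. Cells were seeded at 2000 cells/well, attached for 10-12 hours, then exposed to compounds for 30-36 hours at 37C before ONE-Glo luminescence.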
Rab9 prom act: activates the Rab9 promoter | Potency, µM (titrated, usually from 9.22 µM), without a hit: at the top dose activation, negative = inhibition, most hits filed as activators | AID 485297 | Huh7 Rab9 promoter-luciferase reporter, luminescence, 24 h | 320,000 compounds, 2.8% hits; further: % of control where 0% means no effect; nearly all actives have a fitted effect of over 60% in size
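Luminescence from Amplite-detected luciferase (10 minutes, ambient) reports Rab9 promoter activation. Before that, stable Rab9-luciferase Huh7 cells (1500/well, reduced-serum OP-MEM I plus 10% FBS) were exposed to compound for 24 hours at 37C.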
Numbers without * were called inactive; ? = inconclusive; / = not tested or not shown; [ ] = dose if it differs, or a comment. The call rests on the fitted dose curve; in most records, active means well fitted curve in the direction sought with a large enough effect; inconclusive means small, poorly fitted or top-dose-only effect, or another doubt; inactive means no such curve, though single readings can be large; an effect the other way counts as inactive or inconclusive. Potency means the concentration at half of the fitted maximal effect.

SMILES	ELG1 repair inh	FLuc modulator	ELG1 genotoxic	NPC1 promoter act	SMN2 splice up	Rab9 prom act
Nc1cc(Cl)nc(N/N=C/c2c(O)ccc3ccccc23)n1	?	2.7µM*	?	?	?	2.5µM*
Cc1ccc(NC(=O)c2cnccn2)cc1C	?	11µM*	?	3.2µM*	/	3.2µM*
COc1ccc(Nc2cc(C(=O)NCCc3ccc(C)cc3)c3ccccc3n2)c(OC)c1	/	?	/	/	-6%	/
CC(Oc1ccc(Cl)cc1)C(=O)Nc1ccc(S(=O)(=O)N2CCOCC2)cc1 (stereo not given)	13%	4%	1%	-4%	/	-4%
CCCCCN(C(=O)CCC(=O)OCC(=O)c1ccc(CCC)cc1)c1c(N)n(CCCC)c(=O)[nH]c1=O	-7%	2.7µM*	-6%	1%	/	-1%
CCCN1C(=O)S/C(=C\c2ccc(N3CCOCC3)o2)C1=O	?	?	?	22%	-23%	?
O=C(C1CCN(S(=O)(=O)Cc2ccccc2)CC1)N1CCN(c2ccccc2)CC1	/	1%	/	/	/	/
Nc1nc2ccc(C(=O)Nc3ccc(N4CCOCC4)cc3)cc2s1	9%	/	8%	/	/	/
Cc1ccc(NC(=S)NC(=O)Cc2ccccc2)c(O)c1	23%	15µM*	6%	22%	/	3%
CCOC(=O)c1c(C)[nH]c(C2=NNC(=Nc3ccccc3OC)SC2)c1C	?	9.5µM*	-1%	2.5µM*	11µM*	?
O=C(Nc1ccccc1)N(Cc1cccs1)c1ccc(F)cc1	/	-11%	/	/	/	/
COC(=O)c1cccn(CC(=O)c2ccc(Cl)cc2Cl)c1=O	10%	15µM*	5%	0%	7%	-6%
Cc1ccc(CSc2nnc(-c3ccncc3)n2C)cc1	-10%	0%	?	-1%	-37%	7%
CCCn1c(N)c(C(=O)CSc2n[nH]c(-c3ccccc3F)n2)c(=O)n(C)c1=O	?	3%	-9%	-4%	/	0%
CCN(CC)c1ccc(-n2cc3c(=O)n(C)c(=O)n(C)c3c2)cc1	-15%	?	-2%	-5%	11%	2%
Cc1ccc(NC(=O)CSc2nnc3ccc(-c4ccncc4)nn23)cc1	5.8µM*	-7%	-15%	3%	/	19%
COc1ccc(-c2nc(-c3ccc(Br)o3)no2)cc1	?	0.95µM*	1.2µM*	0.63µM*	10µM*	0.45µM*
Cc1cc2c3c([nH]c2cc1S(=O)(=O)N1CCC2(CC1)OCCO2)CC(C)(C)CC3=O	21µM*	-12%	0%[9.26 µM]	1%	/	-5%
O=Cc1cn(CC(=O)N2CCCCC2)c2ccccc12	10%	4%	0%	-1%	-3%	-3%
CCn1c(=O)n(CC)c2cc(S(=O)(=O)Nc3ccccc3C)c(C)cc21	?	-1%	?	-3%	7.9µM*	0%
O=C1C(Nc2ccccc2)=CC(c2ccc(Br)cc2)N1c1ccccc1 (stereo not given)	/	5%	/	/	4%	/
Nc1c(N=Nc2ccccc2F)c(=O)[nH]n1-c1ccccc1	?	3.8µM*	?	?	20%	?
CC(=O)NCc1ccc(-c2csc(NC(=O)CCc3nc4ccccc4c(=O)[nH]3)n2)s1	21µM*	/	-4%	/	/	/
CCCC(=O)Nc1nc(CC(=O)OCC)cs1	10%	1%	0%	0%	3%	6%
CCOC(=O)CSc1nc2ccc(NC(=O)c3ccccc3F)cc2s1	/	15µM*	/	/	/	/
SMILES	ELG1 repair inh	FLuc modulator	ELG1 genotoxic	NPC1 promoter act	SMN2 splice up	Rab9 prom act
Cc1ccc2cc3c(NC(=O)c4ccco4)nn(CC(C)C)c3nc2c1	-1%	3%	7%	-9%	-13%	5%
Cn1c(C(=O)Nc2ccc3c(c2)OCO3)cc2sccc21	?	3.4µM*	?	1.4µM*	13µM*	1.6µM*
Nc1nc(SCC(=O)NCCOCCO)nc2sc3c(c12)CCCC3	15%	27µM*	5%	-2%	/	0%
O=C(Nc1ccc(N2CCN(C(=O)c3ccccc3F)CC2)cc1)c1cncc(Br)c1	3.7µM*	3%	-24%	2%	/	0%
O=[N+]([O-])c1cc(-c2nnc(Nc3ccc(O)cc3)c3ccccc23)ccc1N1CCOCC1	18µM*	-3%	-12%	0%	-11%	-10%
COc1ccc(Cn2c(=O)[nH]c3cc(C(=O)N4CCN(c5ccccc5OC)CC4)ccc3c2=O)cc1	21µM*	0%	-28%	-17%	/	-3%
CCOC(=O)c1c(C)[nH]c(C(=O)CSc2ccc(Cl)cc2)c1C	?	6µM*	?	?	11µM*	?
COc1ccc(Br)cc1/C=N/NC(=O)c1nc(-c2ccccc2)n2c1CCCCC2	21µM*	2%	-2%	-3%	14%	0%
CSc1ccc(Cl)c(C(=O)NNC(=O)c2cccs2)c1	16%	/	-2%	/	/	/
CCOC(=O)N1CCc2c(sc3c2c(=O)n(Cc2ccccc2)c(=O)n3Cc2ccccc2Cl)C1	/	3%	/	/	9%	/
O=C(COc1ccc(C(=S)N2CCOCC2)cc1)Nc1ccccc1C(F)(F)F	-4%	0%	0%	-5%	/	-7%
Cc1cccc(C(=O)NC(=S)NNC(=O)c2cccs2)c1	21µM*	-21%	1%	-5%	-86%	-2%
CCn1cc(C(=O)NCCc2ccc(Cl)cc2)c(=O)c2cc(S(=O)(=O)N(C)C3CCCCC3)ccc21	/	-2%	/	/	-4%	/
Cc1ccc(NC(=O)c2cccc(N3C(=O)C4C5C=CC(C5)C4C3=O)c2)cc1C (stereo not given)	?	?	-6%	11%	/	-5%
O=C(NC(=S)Nc1ccccc1)c1ccc(Br)o1	?	13µM*	?	?	22µM*	?
COc1ccc2oc(C(=O)Nc3ccccc3N3CCOCC3)c(C)c2c1	20%	?	-2%	?	/	14%
O=C(Nc1ccc2c(c1)OCCO2)c1cc(-c2ccccn2)nc2ccc(Br)cc12	1%	-4%	14%	-5%	-7%	-8%
Cc1cc(C(=O)CSc2ccc(F)cc2)cc(C)c1OC(=S)N(C)C	?	0.67µM*	1µM*	?	-51%	?
O=C(Nc1cccc2nsnc12)c1cccnc1	-18%	4%	0%	0%	-37%	1%
Cn1c(CN2CCOCC2)nc2cc(NC(=O)c3ccc(F)cc3)ccc21	?	4%[2.3 µM]	-6%	-3%	/	-3%
COc1ccc(S(=O)(=O)N2CCCC(C(=O)Nc3ccc(OC)c(OC)c3)C2)cc1 (stereo not given)	?	0%	-10%	-5%	-21%	0%
Cc1ccc(C(=O)NCC(=O)N2CCN(c3cccc(Cl)c3)CC2)s1	11%	/	1%	/	/	/
CC(C)(C)C(=O)Nc1ccc(-c2cc3cc(Cl)ccc3o2)cc1	?	0.19µM*	?	?	/	0.32µM*
COCCNC(=O)C(=O)NCC(c1cccnc1)N1CCN(c2ccccc2)CC1 (stereo not given)	/	0%	/	/	/	/
c1ccc2sc(N3CCN(Cc4ccc5c(c4)OCO5)CC3)nc2c1	/	/	/	/	-3%	/
C=CCn1cccc(C(=O)Nc2ccc(Cl)cc2)c1=O	?	17µM*	?	?	/	?
